# According to PubChem BioAssay AID1159580 (chemical genetic matrix, 2015):
# Out of some 5,500 compounds screened, about 2,000 (36%) were called active. Another 18% or so got no clear call; they are omitted. Some of the results follow. Values without a mark were called inactive. Cut-off read from the data, not from the text of the source: active = normalized growth mostly below about 0.91 (no sharp cut-off); inconclusive = no clear call, values can overlap the other calls; inactive = mostly above about 0.92.
# Experiment: chemical genetic growth profiling, strain panel (AID 1159580);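 note: tested at 20 µM; growth read once vehicle control cultures reached saturation at 30 °C; 1 = growth at the plate median or of vehicle wells; lower values mean less growth of the strain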
# Settings: growth OD
compound,measurement,setting,value
CC(=O)O[C@]1(C(C)=O)CCC2C3C=C(C)C4=CC(=O)CCC4(C)C3CCC21C (stereo partly specified),normalized growth,"S. cerevisiae deletion strains, locus YKL009W, strain mrt4, active compounds read low",0.963
same,normalized growth,"S. cerevisiae deletion strains, locus YKL068W, active compounds read low",0.98
same,normalized growth,"S. cerevisiae deletion strains, locus YKL085W, strain MDH1 (second series), active compounds read low",0.908 (active)
same,normalized growth,"S. cerevisiae deletion strains, locus YKL085W, strain MDH1, active compounds read low",0.908 (active)
same,normalized growth,"S. cerevisiae deletion strains, locus YKL160W, strain elf1, active compounds read low",0.955
same,normalized growth,"S. cerevisiae deletion strains, locus YKL190W, strain CNB1, active compounds read low",0.93
same,normalized growth,"S. cerevisiae deletion strains, locus YKR001C, strain vps1, active compounds read low",0.81 (active)
same,normalized growth,"S. cerevisiae deletion strains, locus YKR026C, strain gcn3, active compounds read low",0.976
same,normalized growth,"S. cerevisiae deletion strains, locus YKR091W, strain srl3, active compounds read low",0.96
same,normalized growth,"S. cerevisiae deletion strains, locus YLL001W, strain dnm1, active compounds read low",0.886 (active)
same,normalized growth,"S. cerevisiae deletion strains, locus YLL026W, active compounds read low",0.941
same,normalized growth,"S. cerevisiae deletion strains, locus YLL041C, strain sdh2, active compounds read low",0.969
same,normalized growth,"S. cerevisiae deletion strains, locus YLR027C, strain aat2, active compounds read low",0.919 (active)
same,normalized growth,"S. cerevisiae deletion strains, locus YLR039C, strain RIC1, active compounds read low",0.859
same,normalized growth,"S. cerevisiae deletion strains, locus YLR058C, strain SHM2, active compounds read low",0.988
same,normalized growth,"S. cerevisiae deletion strains, locus YLR102C, strain apc9, active compounds read low",0.979
same,normalized growth,"S. cerevisiae deletion strains, locus YLR113W, strain HOG1, active compounds read low",0.949
same,normalized growth,"S. cerevisiae deletion strains, locus YLR221C, strain rsa3, active compounds read low",0.957
same,normalized growth,"S. cerevisiae deletion strains, locus YLR258W, strain gsy2, active compounds read low",0.956
same,normalized growth,"S. cerevisiae deletion strains, locus YLR262C, strain YPT6 (second series), active compounds read low",0.699 (active)
same,normalized growth,"S. cerevisiae deletion strains, locus YLR262C, strain YPT6, active compounds read low",0.859
same,normalized growth,"S. cerevisiae deletion strains, locus YLR268W, strain sec22, active compounds read low",0.913
same,normalized growth,"S. cerevisiae deletion strains, locus YLR320W, strain mms22, active compounds read low",0.864 (active)
same,normalized growth,"S. cerevisiae deletion strains, locus YLR330W, strain CHS5, active compounds read low",0.964
same,normalized growth,"S. cerevisiae deletion strains, locus YLR342W, strain FKS1 (second series), active compounds read low",0.759 (active)
same,normalized growth,"S. cerevisiae deletion strains, locus YLR342W, strain FKS1, active compounds read low",0.768 (active)
same,normalized growth,"S. cerevisiae deletion strains, locus YLR357W, strain rsc2, active compounds read low",0.953
same,normalized growth,"S. cerevisiae deletion strains, locus YLR370C, strain arc18, active compounds read low",0.96
same,normalized growth,"S. cerevisiae deletion strains, locus YLR371W, strain rom2, active compounds read low",0.984
same,normalized growth,"S. cerevisiae deletion strains, locus YLR384C, strain iki3, active compounds read low",0.964
same,normalized growth,"S. cerevisiae deletion strains, locus YLR418C, strain cdc73, active compounds read low",0.627 (active)
same,normalized growth,"S. cerevisiae deletion strains, locus YML016C, strain PPZ1, active compounds read low",0.992
same,normalized growth,"S. cerevisiae deletion strains, locus YML032C, strain rad52, active compounds read low",0.96
same,normalized growth,"S. cerevisiae deletion strains, locus YML120C, strain ndi1, active compounds read low",0.906 (active)
same,normalized growth,"S. cerevisiae deletion strains, locus YML124C, strain tub3, active compounds read low",0.976
same,normalized growth,"S. cerevisiae deletion strains, locus YMR058W, strain fet3, active compounds read low",0.913
same,normalized growth,"S. cerevisiae deletion strains, locus YMR078C, strain ctf18, active compounds read low",0.961
same,normalized growth,"S. cerevisiae deletion strains, locus YMR125W, strain sto1, active compounds read low",0.995
same,normalized growth,"S. cerevisiae deletion strains, locus YMR129W, active compounds read low",0.967
same,normalized growth,"S. cerevisiae deletion strains, locus YMR205C, strain PFK2, active compounds read low",0.888
same,normalized growth,"S. cerevisiae deletion strains, locus YMR223W, strain ubp8, active compounds read low",0.888 (active)
same,normalized growth,"S. cerevisiae deletion strains, locus YMR231W, strain pep5, active compounds read low",0.967
same,normalized growth,"S. cerevisiae deletion strains, locus YMR263W, strain SAP30, active compounds read low",0.922
same,normalized growth,"S. cerevisiae deletion strains, locus YMR307W, strain GAS1, active compounds read low",0.817
same,normalized growth,"S. cerevisiae deletion strains, locus YNL067W, strain RPL9B, active compounds read low",0.914
same,normalized growth,"S. cerevisiae deletion strains, locus YNL071W, strain lat1, active compounds read low",0.822 (active)
same,normalized growth,"S. cerevisiae deletion strains, locus YNL128W, strain TEP1, active compounds read low",0.98
same,normalized growth,"S. cerevisiae deletion strains, locus YNL153C, strain GIM3, active compounds read low",0.929
same,normalized growth,"S. cerevisiae deletion strains, locus YNL183C, strain NPR1, active compounds read low",0.939
same,normalized growth,"S. cerevisiae deletion strains, locus YNL209W, strain ssb2, active compounds read low",0.985
same,normalized growth,"S. cerevisiae deletion strains, locus YNL233W, strain BNI4, active compounds read low",0.862 (active)
same,normalized growth,"S. cerevisiae deletion strains, locus YNL248C, strain rpa49, active compounds read low",0.958
same,normalized growth,"S. cerevisiae deletion strains, locus YNL250W, strain rad50, active compounds read low",0.938
same,normalized growth,"S. cerevisiae deletion strains, locus YNL271C, strain bni1, active compounds read low",0.949
same,normalized growth,"S. cerevisiae deletion strains, locus YNL298W, strain CLA4, active compounds read low",0.966
same,normalized growth,"S. cerevisiae deletion strains, locus YNL307C, strain MCK1, active compounds read low",0.714 (active)
same,normalized growth,"S. cerevisiae deletion strains, locus YNL322C, strain KRE1 (second series), active compounds read low",0.972
same,normalized growth,"S. cerevisiae deletion strains, locus YNL322C, strain KRE1, active compounds read low",0.983
same,normalized growth,"S. cerevisiae deletion strains, locus YNR049C, strain mso1, active compounds read low",0.958
same,normalized growth,"S. cerevisiae deletion strains, locus YNR052C, strain pop2, active compounds read low",0.99
same,normalized growth,"S. cerevisiae deletion strains, locus YOL006C, strain TOP1, active compounds read low",0.85
same,normalized growth,"S. cerevisiae deletion strains, locus YOL012C, strain htz1",0.402
same,normalized growth,"S. cerevisiae deletion strains, locus YOL147C, strain pex11, active compounds read low",0.981
same,normalized growth,"S. cerevisiae deletion strains, locus YOR001W, strain rrp6, active compounds read low",0.947
same,normalized growth,"S. cerevisiae deletion strains, locus YOR061W, strain CKA2, active compounds read low",0.977
same,normalized growth,"S. cerevisiae deletion strains, locus YOR069W, strain VPS5, active compounds read low",0.998
same,normalized growth,"S. cerevisiae deletion strains, locus YOR070C, strain gyp1, active compounds read low",0.967
same,normalized growth,"S. cerevisiae deletion strains, locus YOR080W, strain dia2, active compounds read low",0.953
same,normalized growth,"S. cerevisiae deletion strains, locus YOR083W, strain WHI5, active compounds read low",0.9
same,normalized growth,"S. cerevisiae deletion strains, locus YOR106W, strain vam3, active compounds read low",0.877
same,normalized growth,"S. cerevisiae deletion strains, locus YOR136W, strain idh2, active compounds read low",0.971
same,normalized growth,"S. cerevisiae deletion strains, locus YOR144C, strain elg1, active compounds read low",0.985
same,normalized growth,"S. cerevisiae deletion strains, locus YOR184W, strain ser1, active compounds read low",0.746 (active)
same,normalized growth,"S. cerevisiae deletion strains, locus YOR231W, strain MKK1, active compounds read low",0.961
same,normalized growth,"S. cerevisiae deletion strains, locus YOR265W, strain rbl2, active compounds read low",0.954
same,normalized growth,"S. cerevisiae deletion strains, locus YOR270C, strain vph1, active compounds read low",0.718 (active)
same,normalized growth,"S. cerevisiae deletion strains, locus YOR290C, strain snf2, active compounds read low",0.969
same,normalized growth,"S. cerevisiae deletion strains, locus YOR316C, strain cot1, active compounds read low",0.979
same,normalized growth,"S. cerevisiae deletion strains, locus YPL051W, strain arl3, active compounds read low",0.922
same,normalized growth,"S. cerevisiae deletion strains, locus YPL055C, strain LGE1, active compounds read low",0.828
same,normalized growth,"S. cerevisiae deletion strains, locus YPL078C, strain atp4, active compounds read low",0.855 (active)
same,normalized growth,"S. cerevisiae deletion strains, locus YPL106C, strain sse1, active compounds read low",1.05
same,normalized growth,"S. cerevisiae deletion strains, locus YPL240C, strain hsp82, active compounds read low",0.963
same,normalized growth,"S. cerevisiae deletion strains, locus YPL241C, strain CIN2, active compounds read low",0.982
same,normalized growth,"S. cerevisiae deletion strains, locus YPL256C, strain CLN2, active compounds read low",0.915
same,normalized growth,"S. cerevisiae deletion strains, locus YPR119W, strain clb2, active compounds read low",0.983
same,normalized growth,"S. cerevisiae deletion strains, locus YPR141C, strain kar3, active compounds read low",0.972
same,normalized growth,"S. cerevisiae deletion strains, locus YPR163C, strain tif3, active compounds read low",0.983
same,normalized growth,"S. cerevisiae deletion strains, locus YPR167C, strain met16, active compounds read low",0.977
same,normalized growth,"S. cerevisiae deletion strains, strain wtn01, active compounds read low",0.881 (active)
same,normalized growth,"S. cerevisiae strains, strain wild type, active compounds read low",0.88 (active)
